Test [1] can be described thus: yeast TOR pathway RPL19A-GFP modulators, primary screen, cell-based, S. cerevisiae, multiplex flow cytometry (AID 1862; in the data active means percent of DMSO control GFP below about 86%;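 further: lower values mimic rapamycin by blocking the RPL19A rise seen in DMSO cells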). As to conditions: S. cerevisiae RPL19A-GFP strain, flow cytometry fluorescence, 3 h; at 10 µM; stronger effect = lower value. (Flow cytometry measures light scatter and fluorescence of single cells or particles in a stream.)
The nature of test [2]: modulators of MEP2-GFP levels in yeast, primary screen, S. cerevisiae, multiplex flow cytometry (AID 1867;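 active means GFP response, as percent of the DMSO control, above the screen-wide mean plus 3 SD, about 139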;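 further: median GFP channel fluorescence of barcode-gated MEP2-GFP cells measured by flow cytometry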). The following applies: S. cerevisiae MEP2-GFP strain, 3 h, at 10 µM, stronger effect = higher value, 100% means same as DMSO wells.
The nature of test [3]: modulators of CIT2-GFP expression in yeast, primary screen, S. cerevisiae, GFP fusion, multiplex flow cytometry (AID 1870;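 active means percent response above a set limit, the screen-wide mean plus 3 SD, cut at about 130% in these data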;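 further: barcoded CIT2-GFP strain pooled with four other GFP strains with rapamycin as positive control; median GFP fluorescence per well over plate mean of DMSO wells so 100% = DMSO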). As to conditions: 3 h, at 10 µM, stronger effect = higher value.
A short description of test [4]: modulators of LAP4-GFP expression in yeast, primary screen, S. cerevisiae, multiplex flow cytometry (AID 1873;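 active means GFP signal, as percent of the solvent control, above the screen mean plus 3 SD, about 149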). The following applies: 3 h, at 10 µM, stronger effect = higher value.
A short description of test [5]: modulators of AGP1-GFP expression in yeast TOR pathway, primary screen, cell-based, multiplex flow cytometry, S. cerevisiae (AID 1887;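 active means GFP signal above the screen-wide mean plus 3 SD, that is over about 124.5% of the solvent control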;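 further: AGP1-GFP fusion strain of S. cerevisiae within a five-strain barcoded multiplex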). As to conditions: 3 h, at 10 µM, stronger effect = higher value.
Test [6] is described as follows: inhibitors of CD8+ T cell-vesicle binding, pilot screen, LFA-1/ICAM-1 modulator project, MLPCN validation set, flow cytometry (AID 2523;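 active means response below a set limit, under 55% cells CD8-positive and vesicle-bound, and CD8 cells' 90th-percentile brightness under 279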;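 on vesicle binding response: mean PE anti-B7-1 fluorescence of CD8+ cells relative to row control; 100% = QL9-loaded vesicles with DMSO vehicle in the same plate row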). The following applies: 2C mouse CD8+ T cells, at 7 µM, stronger effect = lower value; double positive events: measured here: CD8+/vesicle+ event percentage.
For test [7], the target named is Integrin beta-1 (Homo sapiens) + Integrin alpha-4 (Homo sapiens) (UniProt P13612+P05556). Kind of test: inhibition of HUTS-21 binding to VLA-4, pilot screen, VLA-4 allosteric modulator project, U937 cells, HUTS-21 mAb, flow cytometry, validation set (AID 2674;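 active means inhibition above 50%, about 3 SD of the validation set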;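 further: antibody binding induced by the VLA-4 ligand LDV present at three times its Kd; 0% = LDV ligand with antibody and no compound and 100% = antibody without LDV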). As to conditions: HUTS-21 LIBS mAb binding, at 6.7 µM, stronger effect = higher value, binding induced by LDV ligand.

Test [8] in a line: superoxide lowering in aged yeast cells, pilot screen, validation compound set (AID 2706;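 active means superoxide response below 65% of plate, a cut near 3 SD across the whole screen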;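 further: yeast exposed to compound for one week at 30 degrees C before staining; 100% = mean of all compound wells on the same plate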). As to conditions: S. cerevisiae aging, superoxide DHE fluorescence; at 10 µM; stronger effect = lower value.
The target of test [9] is Beta-adrenergic receptor kinase 1 (Homo sapiens) (UniProt P25098). Kind of test: GRK2 binders displacing RNA aptamer, biochemical, validation, human GRK2, bead flow cytometry (AID 488806;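 active means aptamer binding inhibition above 30%, about 3 SD of noise from non-fluorescent compounds; inactive means inhibition at or below 30%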). The following applies: bead-bound GRK2, FAM-aptamer displacement, at 10 µM, stronger effect = higher value.
The target in test [10] is Beta-2 adrenergic receptor (Homo sapiens) (UniProt P07550). The experiment in a line: beta2AR agonists driving receptor internalization, pilot screen, cell-based, FAP fluorogen, flow cytometry, validation set (AID 504459;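 active means percent response above 42, roughly 3 SD of non-fluorescent test compounds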;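 further: agonist-driven loss of surface beta2AR via internalization measured by FAP dye flow cytometry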). The following applies: Am2.2-beta2AR cells, FAP surface receptor flow cytometry; at 10 µM; stronger effect = higher value.
For test [11], the target named is AP-2 complex subunit beta (Homo sapiens) (UniProt P63010). Kind of test: inhibitors of arrestin peptide binding to AP2, pilot screen, biochemical, validation set, GST-AP2 beads, flow cytometry (AID 504541;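 active means inhibition above 54%, about 3 SD of non-fluorescent compounds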;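 further: AP2 carries R879A mutation and is captured from E. coli lysate; bead-bound FITC arrestin peptide fluorescence measuring arrestin peptide binding to AP2; 0% = DMSO wells and 100% = excess unlabeled arrestin peptide control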). As to conditions: FITC arrestin peptide, at 10 µM, stronger effect = higher value, AP2 beta2 appendage fragment, R879A mutant.
Test [12] can be described thus: yeast V-ATPase proton transport modulators, S. cerevisiae, pHLuorin, HTS validation (AID 504600; in the data active means response above about 15%;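 further: plate controls were DMSO for no effect and reference compound for full effect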). The following applies: S. cerevisiae pHLuorin cytosolic pH, at 10 µM, stronger effect = higher value.
In test [13] the test system is anti-desmoglein-3 scFv antibody binding to human DSG3. The experiment in a line: inhibitors of anti-DSG3 scFv binding to DSG3, pilot screen, biochemical, validation compound set, bead-based, flow cytometry (AID 588368;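 active means binding below the plate cutoff, the plate median minus 3 SD, with a reading above zero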;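 further: signal is the median channel fluorescence of bead-bound GFP antibody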). The following applies: Protein G beads, DSG3-Fc, scFv-GFP binding, at 10 µM, stronger effect = lower value.
A short description of test [14]: inhibitors of fungal efflux pumps CDR1, CDR2, MDR1, pilot screen, validation compound set, multiplex, phenotypic (AID 588506;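 active means efflux inhibition above 0.42, the validation set average plus 4 SD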;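 further: Nile Red retained in cells so higher fluorescence means more efflux inhibition; 0 = negative control wells and 1 = enniatin B 25 µM full block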). The following applies: S. cerevisiae pump-expressing triplex, Nile Red efflux flow cytometry; at 10 µM; stronger effect = higher value; the pumps come from Candida albicans.
The target in test [15] is ATP-binding cassette sub-family B member 6 (Homo sapiens) (UniProt Q9NP58). Kind of test: ABCB6 transporter inhibitors, pilot screen, K562-ABCB6 cells, flow cytometry, validation set (AID 588550).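 Further: 0% = DMSO wells and 100% = benzethonium chloride 70 µM positive control.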 As to conditions: K562-ABCB6 porphyrin accumulation, 1 h, at 10 µM, stronger effect = higher value.
Test [16] can be described thus: promoters of myeloid differentiation in arrested cells, primary screen, cell-based, GFP/MAC1 double positive, flow cytometry, validation set (AID 588685;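 active means differentiation response of at least 50%, scaled between solvent and reference control, from cells with both markers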;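 further: compound exposure lasts four days before antibody staining and flow analysis; 0% = DMSO wells and 100% = 5 µM fulvestrant positive control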). As to conditions: ER-HoxA9 marrow cells, stronger effect = higher value, normalized: vehicle 0, fulvestrant 100.

Structures are written as SMILES. Records with an inconclusive call do not appear. The source made the active and inactive calls.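 How the source made its calls, unless noted: active means inhibition above the screen-wide mean plus 3 SD, about 51%; inactive means the rest.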

As usually defined, the inhibition is the drop in the measured response relative to a control, in per cent.

Chain of Integrin beta-1 (Homo sapiens) + Integrin alpha-4 (Homo sapiens) (P05556 whole entry, looked up): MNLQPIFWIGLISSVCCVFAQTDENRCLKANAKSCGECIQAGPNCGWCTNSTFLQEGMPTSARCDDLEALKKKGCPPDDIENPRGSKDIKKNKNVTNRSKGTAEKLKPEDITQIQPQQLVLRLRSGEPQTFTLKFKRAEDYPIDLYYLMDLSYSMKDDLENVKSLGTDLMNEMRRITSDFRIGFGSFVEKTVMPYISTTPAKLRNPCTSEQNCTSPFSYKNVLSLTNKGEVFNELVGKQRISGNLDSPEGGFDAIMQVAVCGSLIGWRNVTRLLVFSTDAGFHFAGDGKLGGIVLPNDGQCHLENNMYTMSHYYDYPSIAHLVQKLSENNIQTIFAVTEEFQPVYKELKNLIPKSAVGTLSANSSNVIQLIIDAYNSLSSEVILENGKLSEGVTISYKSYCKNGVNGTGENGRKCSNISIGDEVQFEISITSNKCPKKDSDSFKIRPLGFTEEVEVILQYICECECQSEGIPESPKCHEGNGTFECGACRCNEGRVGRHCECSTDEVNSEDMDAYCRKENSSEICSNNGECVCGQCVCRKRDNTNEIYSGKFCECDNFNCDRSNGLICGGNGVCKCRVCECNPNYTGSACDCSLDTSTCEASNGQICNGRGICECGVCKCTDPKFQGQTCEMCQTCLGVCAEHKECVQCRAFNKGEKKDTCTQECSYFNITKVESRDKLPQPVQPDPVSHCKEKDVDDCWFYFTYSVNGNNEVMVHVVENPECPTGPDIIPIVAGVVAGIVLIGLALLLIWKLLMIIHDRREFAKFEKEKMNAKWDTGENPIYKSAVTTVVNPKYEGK
Chain of Integrin beta-1 (Homo sapiens) + Integrin alpha-4 (Homo sapiens) (P13612 whole entry, looked up): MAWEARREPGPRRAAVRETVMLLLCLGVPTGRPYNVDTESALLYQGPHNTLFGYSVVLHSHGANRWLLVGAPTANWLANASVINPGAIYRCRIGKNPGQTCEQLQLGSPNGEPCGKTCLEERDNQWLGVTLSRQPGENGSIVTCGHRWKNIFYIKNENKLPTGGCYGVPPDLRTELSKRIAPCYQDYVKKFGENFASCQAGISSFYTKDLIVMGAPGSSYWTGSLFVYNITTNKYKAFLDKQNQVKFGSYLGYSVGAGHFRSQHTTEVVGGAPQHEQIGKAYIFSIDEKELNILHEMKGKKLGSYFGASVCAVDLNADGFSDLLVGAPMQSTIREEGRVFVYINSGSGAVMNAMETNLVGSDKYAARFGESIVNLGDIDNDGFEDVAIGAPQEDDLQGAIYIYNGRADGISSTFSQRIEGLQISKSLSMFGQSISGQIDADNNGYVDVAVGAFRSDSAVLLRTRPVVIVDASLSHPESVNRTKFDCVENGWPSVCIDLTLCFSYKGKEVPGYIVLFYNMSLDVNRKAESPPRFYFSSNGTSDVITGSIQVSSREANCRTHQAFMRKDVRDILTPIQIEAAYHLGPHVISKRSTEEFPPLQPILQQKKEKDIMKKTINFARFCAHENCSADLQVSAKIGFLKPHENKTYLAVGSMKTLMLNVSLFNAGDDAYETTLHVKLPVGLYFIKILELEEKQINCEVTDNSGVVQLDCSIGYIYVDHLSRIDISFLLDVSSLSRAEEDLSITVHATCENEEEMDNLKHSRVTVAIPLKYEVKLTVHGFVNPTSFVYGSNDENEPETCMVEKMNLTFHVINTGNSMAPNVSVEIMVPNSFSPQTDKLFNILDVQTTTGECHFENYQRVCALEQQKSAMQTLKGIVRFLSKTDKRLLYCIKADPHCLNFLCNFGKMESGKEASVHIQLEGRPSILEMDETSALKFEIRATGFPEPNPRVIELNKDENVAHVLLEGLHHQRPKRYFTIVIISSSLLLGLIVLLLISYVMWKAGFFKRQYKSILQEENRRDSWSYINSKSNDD
Chain of Beta-2 adrenergic receptor (Homo sapiens) (P07550 whole entry, looked up): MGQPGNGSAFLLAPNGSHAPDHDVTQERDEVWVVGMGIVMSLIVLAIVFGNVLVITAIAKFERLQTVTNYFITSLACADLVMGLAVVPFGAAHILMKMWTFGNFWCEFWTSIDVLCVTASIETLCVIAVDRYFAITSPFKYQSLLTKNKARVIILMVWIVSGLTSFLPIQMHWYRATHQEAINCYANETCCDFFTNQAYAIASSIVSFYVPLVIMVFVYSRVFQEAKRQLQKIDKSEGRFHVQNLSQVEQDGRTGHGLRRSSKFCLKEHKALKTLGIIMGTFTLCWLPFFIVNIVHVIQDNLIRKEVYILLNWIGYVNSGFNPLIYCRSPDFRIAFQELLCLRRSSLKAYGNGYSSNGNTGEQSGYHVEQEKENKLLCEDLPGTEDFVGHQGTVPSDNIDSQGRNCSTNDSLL
Chain of Beta-adrenergic receptor kinase 1 (Homo sapiens) (P25098 whole entry, looked up): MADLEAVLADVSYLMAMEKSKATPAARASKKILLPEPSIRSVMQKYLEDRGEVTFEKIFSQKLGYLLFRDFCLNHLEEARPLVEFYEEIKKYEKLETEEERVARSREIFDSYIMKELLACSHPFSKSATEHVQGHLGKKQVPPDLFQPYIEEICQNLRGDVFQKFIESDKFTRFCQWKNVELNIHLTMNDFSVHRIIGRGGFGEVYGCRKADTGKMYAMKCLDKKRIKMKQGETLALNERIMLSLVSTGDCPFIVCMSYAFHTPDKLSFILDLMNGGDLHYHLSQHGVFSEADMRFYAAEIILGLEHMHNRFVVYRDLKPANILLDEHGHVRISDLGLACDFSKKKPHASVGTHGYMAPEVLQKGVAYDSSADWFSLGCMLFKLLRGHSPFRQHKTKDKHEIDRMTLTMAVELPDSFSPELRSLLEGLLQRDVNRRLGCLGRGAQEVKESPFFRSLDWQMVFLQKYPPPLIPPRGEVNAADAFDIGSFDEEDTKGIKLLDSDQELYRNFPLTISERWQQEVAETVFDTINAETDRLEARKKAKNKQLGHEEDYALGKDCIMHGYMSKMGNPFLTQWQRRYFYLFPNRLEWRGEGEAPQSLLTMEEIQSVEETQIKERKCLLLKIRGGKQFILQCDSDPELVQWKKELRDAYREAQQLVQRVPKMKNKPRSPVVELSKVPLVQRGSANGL
Chain of ATP-binding cassette sub-family B member 6 (Homo sapiens) (Q9NP58 whole entry, looked up): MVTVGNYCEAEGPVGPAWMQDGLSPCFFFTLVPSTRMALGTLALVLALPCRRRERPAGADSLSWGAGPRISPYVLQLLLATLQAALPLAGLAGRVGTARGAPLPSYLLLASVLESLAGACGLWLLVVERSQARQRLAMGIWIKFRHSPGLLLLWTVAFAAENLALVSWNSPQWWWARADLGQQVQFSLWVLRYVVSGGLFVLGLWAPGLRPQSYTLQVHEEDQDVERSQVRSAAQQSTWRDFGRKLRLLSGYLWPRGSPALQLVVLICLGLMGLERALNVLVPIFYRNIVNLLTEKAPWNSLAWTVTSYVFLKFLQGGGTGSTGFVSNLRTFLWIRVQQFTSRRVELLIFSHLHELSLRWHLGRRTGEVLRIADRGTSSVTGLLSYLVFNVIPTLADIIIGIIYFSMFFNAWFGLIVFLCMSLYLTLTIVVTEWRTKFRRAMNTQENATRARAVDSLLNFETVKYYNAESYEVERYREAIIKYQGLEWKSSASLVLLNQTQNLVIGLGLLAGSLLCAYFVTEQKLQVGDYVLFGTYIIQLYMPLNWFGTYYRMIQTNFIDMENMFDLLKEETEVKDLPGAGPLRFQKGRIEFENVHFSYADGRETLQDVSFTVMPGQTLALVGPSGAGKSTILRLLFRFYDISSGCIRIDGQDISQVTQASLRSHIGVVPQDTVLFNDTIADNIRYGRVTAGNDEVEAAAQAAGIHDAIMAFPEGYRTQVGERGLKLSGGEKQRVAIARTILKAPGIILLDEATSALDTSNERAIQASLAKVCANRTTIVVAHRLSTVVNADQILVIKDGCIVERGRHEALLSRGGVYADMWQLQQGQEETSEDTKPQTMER
Chain of AP-2 complex subunit beta (Homo sapiens) (P63010 whole entry, looked up, the tested form may be a part, one chain of several): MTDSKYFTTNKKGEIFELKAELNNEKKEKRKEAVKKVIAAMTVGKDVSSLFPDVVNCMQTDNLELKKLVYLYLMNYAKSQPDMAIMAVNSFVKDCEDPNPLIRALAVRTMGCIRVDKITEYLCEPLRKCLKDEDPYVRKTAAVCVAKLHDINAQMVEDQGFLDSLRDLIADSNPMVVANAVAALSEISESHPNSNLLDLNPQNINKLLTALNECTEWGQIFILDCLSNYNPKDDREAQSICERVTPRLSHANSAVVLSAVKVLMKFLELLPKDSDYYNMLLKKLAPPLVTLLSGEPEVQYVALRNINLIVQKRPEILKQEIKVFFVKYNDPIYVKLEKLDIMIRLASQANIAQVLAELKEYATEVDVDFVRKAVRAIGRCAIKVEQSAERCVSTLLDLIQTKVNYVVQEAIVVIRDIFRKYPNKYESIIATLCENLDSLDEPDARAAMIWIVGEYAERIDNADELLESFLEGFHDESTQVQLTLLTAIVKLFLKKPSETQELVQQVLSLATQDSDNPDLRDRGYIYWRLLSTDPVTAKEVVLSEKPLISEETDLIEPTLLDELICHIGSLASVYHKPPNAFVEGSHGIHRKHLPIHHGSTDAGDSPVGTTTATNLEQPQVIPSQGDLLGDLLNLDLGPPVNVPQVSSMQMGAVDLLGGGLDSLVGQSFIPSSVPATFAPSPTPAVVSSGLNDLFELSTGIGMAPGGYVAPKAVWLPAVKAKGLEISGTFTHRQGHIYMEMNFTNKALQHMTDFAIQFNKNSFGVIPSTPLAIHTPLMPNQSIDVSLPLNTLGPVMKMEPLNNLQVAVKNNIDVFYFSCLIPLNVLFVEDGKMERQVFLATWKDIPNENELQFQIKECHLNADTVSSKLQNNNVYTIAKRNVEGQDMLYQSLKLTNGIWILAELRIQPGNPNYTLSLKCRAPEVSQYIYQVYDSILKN

With `CN(C)CCCN1c2ccccc2CCc2ccccc21`, the percent of DMSO control GFP in test [1] is 99% (inactive). Moreover, the GFP response vs DMSO in test [2] was 103% (inactive); in test [4] it was 90.7% (inactive). Also, the percent response of DMSO control in test [3] was 101% (inactive). Moreover, the GFP response, % of DMSO in [5] is 95.3% (inactive). In test [6], this molecule returned a double positive events of 65.8%. The vesicle binding response in test [6] was 1060% (inactive). Moreover, the inhibition is 12% (inactive) in test [7], 4.55% (inactive) in test [11] and 3% (inactive) in [15]. In test [8], the superoxide response (% of plate) was 89.3% (inactive). In addition, in test [9], the aptamer binding inhibition was -2% (inactive). Also, the response in test [10] is 2.45% (inactive); in test [12], -0.62% (inactive). Besides, in [13], the binding (% of control) was 99.7% (inactive). For the same molecule, in [14], the efflux inhibition (fraction of control) was -0.2 (inactive). Also, in [16], the differentiation response is 6.11% (inactive).

Take `CN(C)CC/C=C1\c2ccccc2Sc2ccc(Cl)cc21`: the percent of DMSO control GFP in test [1] is 104% (inactive). The GFP response vs DMSO in test [2] is 110% (inactive); in [4] it was 106% (inactive). Further, the percent response of DMSO control in [3] was 103% (inactive). The GFP response, % of DMSO in test [5] is 106% (inactive). In addition, the double positive events in test [6] was 64.5%. In test [6], the vesicle binding response is 157% (inactive). For the same molecule, the inhibition is 9.63% (inactive) in test [7], 54.9% (active) in [11] and 9% (inactive) in [15]. The superoxide response (% of plate) in test [8] was 88.7% (inactive). For the same molecule, the aptamer binding inhibition in [9] is -5% (inactive). For the same molecule, the response in test [10] was 19.9% (inactive); in test [12] it was -15.9% (inactive). Moreover, the binding (% of control) in test [13] is 106% (inactive). For the same molecule, in [14], the efflux inhibition (fraction of control) is 0.08 (inactive). Further, the differentiation response in [16] was -17.7% (inactive).

Take `COc1ccc(C2CC(c3ccc([N+](=O)[O-])cc3)=NN2C(=O)c2ccccc2)cc1OC` (stereo not given): the percent of DMSO control GFP in test [1] is 97.1% (inactive). In addition, the GFP response vs DMSO in test [2] was 101% (inactive); in [4] it was 108% (inactive). Also, the percent response of DMSO control in test [3] was 97% (inactive). Besides, the GFP response, % of DMSO in [5] was 116% (inactive). In addition, in test [6], the double positive events came to 64.6%. Besides, in test [6], the vesicle binding response is 211% (inactive). For the same molecule, the values for the inhibition in [7], in test [11] and in [15] were 13.4% (inactive), 65.2% (active) and 0% (inactive), respectively. Moreover, the superoxide response (% of plate) in test [8] is 79.1% (inactive). For the same molecule, the aptamer binding inhibition in test [9] is 4% (inactive). The results for the response in test [10] and in [12] were 6.46% (inactive) and -0.24% (inactive), respectively. Further, the binding (% of control) in test [13] is 92.9% (inactive). The efflux inhibition (fraction of control) in [14] is 0.59 (active). For the same molecule, the differentiation response in test [16] was -12.9% (inactive).

As for `Cc1nc2ccccn2c(=O)c1CCN1CCC(C(=O)c2ccc(F)cc2)CC1`, the percent of DMSO control GFP in test [1] is 103% (inactive). For the same molecule, the GFP response vs DMSO is 105% (inactive) in [2] and 101% (inactive) in test [4]. Besides, the percent response of DMSO control in test [3] was 104% (inactive). The GFP response, % of DMSO in test [5] was 104% (inactive). Moreover, the double positive events in [6] amounted to 56.6%. The vesicle binding response in test [6] is 166% (inactive). The inhibition is -26.6% (inactive) in test [7], 51.2% (inactive) in [11] and 2% (inactive) in test [15]. Further, the superoxide response (% of plate) in test [8] was 95.8% (inactive). Also, the aptamer binding inhibition in test [9] was 0% (inactive). Further, the results for the response in [10] and in [12] were -22.4% (inactive) and -1.11% (inactive), respectively. In addition, the binding (% of control) in test [13] is 106% (inactive). For the same molecule, the efflux inhibition (fraction of control) in [14] is -0.025 (inactive). The differentiation response in [16] is -10.4% (inactive).

With `c1ccc(Nc2ccccn2)nc1`, the percent of DMSO control GFP in test [1] is 98.6% (inactive). Further, the GFP response vs DMSO in test [2] was 105% (inactive); in [4], 115% (inactive). Besides, in [3], the percent response of DMSO control was 88.2% (inactive). Also, the GFP response, % of DMSO in test [5] was 100% (inactive). In test [6], this molecule returned a double positive events of 59.3%. Also, in test [6], the vesicle binding response is 190% (inactive). In addition, the values for the inhibition in [7], in [11] and in test [15] were -3.16% (inactive), -0.14% (inactive) and 4% (inactive), respectively. Besides, the superoxide response (% of plate) in test [8] is 97.5% (inactive). Also, the aptamer binding inhibition in [9] is 3% (inactive). Further, the response in test [10] is -8.84% (inactive); in [12], -2.96% (inactive). Also, the binding (% of control) in test [13] was 103% (inactive). Besides, the efflux inhibition (fraction of control) in [14] is 0.26 (inactive). Besides, the differentiation response in [16] was 7.2% (inactive).

The values are drawn from PubChem BioAssay.
